High-throughput results: PubChem BioAssay, several laboratories
An excerpt weighted towards active compounds, which were near 27% of everything screened.
CYP2C19 act = human CYP2C19 activators, primary screen, biochemical, luminescence; recombinant CYP2C19, luciferin-H EGE luminescence; hits give high values; 0 = fully inhibited enzyme, 1 = untreated enzyme; 96,000 tested, under 10 active; activation factor at 5 µM; Cytochrome P450 2C19 (Homo sapiens), P33261;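 active means activation factor of at least 2 at 5 µM in the primary screen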;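 further: 0 = wells with 2.5 mM tranylcypromine and 1 = vehicle-only wells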
CYP2C9 inhib = blockers of cytochrome P450 2C9 activity – biochemical, luminescence, ADME assay, primary screen | P11712 | actives 20% (n = 96,000) | CYP2C9 Supersomes, luciferin-H conversion | inhibition, % at 5 µM;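 active means blocking of liver enzyme CYP2C9 beyond about 50% at 5 µM, limit read from the data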
Target sequence (P11712 whole entry, looked up): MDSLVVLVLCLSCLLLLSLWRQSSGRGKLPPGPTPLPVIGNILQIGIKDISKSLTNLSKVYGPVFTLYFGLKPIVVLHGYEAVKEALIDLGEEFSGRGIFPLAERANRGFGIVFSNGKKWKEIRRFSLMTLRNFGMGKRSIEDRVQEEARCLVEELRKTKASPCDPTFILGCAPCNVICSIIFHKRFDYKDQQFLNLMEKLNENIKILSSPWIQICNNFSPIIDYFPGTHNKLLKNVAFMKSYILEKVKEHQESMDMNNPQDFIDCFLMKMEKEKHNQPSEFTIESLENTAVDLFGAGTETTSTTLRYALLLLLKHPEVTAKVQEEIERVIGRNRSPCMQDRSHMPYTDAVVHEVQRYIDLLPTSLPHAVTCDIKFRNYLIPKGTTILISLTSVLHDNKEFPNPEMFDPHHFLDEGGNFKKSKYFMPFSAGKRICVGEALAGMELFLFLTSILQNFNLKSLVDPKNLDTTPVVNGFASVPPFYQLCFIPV
Cav3 T inh = Cav3.2 calcium influx blockers – cell-based, Fluo-4 calcium fluorescence, FDSS, MLSMR library, primary screen. Voltage-dependent T-type calcium channel subunit alpha-1H (Homo sapiens), O95180. Cav3.2-expressing cells; hits give low values. B-score at 10 µM. actives 4% (n = 100,000). AID 449739, 2010;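 active means single-dose well whose peak fluorescence ratio is a statistical outlier from its plate by either plate-standardised score or position-corrected B-score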
CYP2C19 inhib = blockers of cytochrome P450 2C19 activity – biochemical, luminescence, ADME assay, primary screen; AID 778, 2007; P33261; CYP2C19 Supersomes, luciferin-H EGE luminescence, 30 min; actives 21% (n = 96,000); inhibition, % at 5 µM;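 active means CYP2C19 inhibition above a set limit at 5 µM in the primary screen, cut at about 50% in these data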;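 further: plate controls were negative control wells for no effect and 2.5 mM tranylcypromine positive control for full effect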
CYP2C9 activ = human CYP2C9 activators, primary screen, biochemical, luminescence. Cytochrome P450 2C9 (Homo sapiens), P11712. actives 1.4% (n = 96,000). activation factor at 5 µM. recombinant CYP2C9, luciferin-H conversion; hits give high values; factor 1 = untreated enzyme, 0 = blocked;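 active means activation factor of 2 or more for CYP2C9 at a 5 µM dose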;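 further: 0 = sulfaphenazole-blocked wells and 1 = vehicle-only wells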
Active calls of the source: *; nt = no result shown.

SMILES	CYP2C19 act	CYP2C9 inhib	Cav3 T inh	CYP2C19 inhib	CYP2C9 activ
O=C(c1ccc2nc(N3CCCCC3)sc2c1)N1CCN(c2ccccn2)CC1	0.6	37	nt	43	0.6
CCOC(=O)C1CCCN(c2c(N3CCN(c4ccccn4)CC3)c(=O)c2=O)C1 (stereo not drawn)	1	7	0.69	2	0.9
COc1ccccc1-n1c(SCC(=O)N2CCCC2)nc2cccnc21	1.1	-6	0.19	-8	1.1
c1ccc(-n2nnnc2-c2cnc(-c3cccnc3)nc2-c2cccs2)cc1	nt	nt	-1.2	nt	nt
Cc1ccc2c(c1)N(CC(=O)NC1CCCc3ccccc31)C(=O)CO2 (stereo not drawn)	0.5	2	-1.5	47	1
CC(C)c1ccc(NC(=O)C2CC(=O)N=C(N)S2)cc1 (stereo not drawn)	1	-11	0.17	2	1.1
O=C(NC1CCCC1)c1ccc(S(=O)(=O)N2CCCC2)cc1	0.9	30	0.29	6	0.7
CCN1CCN(C(=O)C2CCN(Cc3cc(Cl)ccc3O)CC2)CC1	0.8	15	0.11	17	0.9
C[C@H]1CC[C@]2(O[C@H](CCO)C[C@@H](O)[C@@H]2O)O1	nt	nt	-0.47	nt	nt
Cc1ccc(S(=O)(=O)Nc2ccc3oc(=O)sc3c2)c(C)c1	0.3	64*	nt	67*	0.4
COC(=O)C1=C(C(=O)OC)[C@@H]2N(C)c3ccc(OC)cc3[C@@]23C[C@@H](C(=O)OC)N(C(=O)c2ccco2)C3=N1	nt	nt	-0.1	nt	nt
CCOc1ccccc1NC(=O)CN1C(=O)COc2ccc(Cl)cc21	0.5	2	0.047	50*	1
COc1ccc(N2CCN(C(=O)c3ccc(NS(=O)(=O)c4ccc(F)cc4)cc3)CC2)cc1	0.8	91*	-2.5	24	0.1
CCN(CCNC(=O)c1cccc(N2CCCC2=O)c1)c1ccccc1	0.1	-10	0.11	89*	1.1
OCCN1CCOCCN(CCO)CCOCC1	1	4	0.29	2	1
CN(CCOc1ccc(-c2ccn(S(=O)(=O)c3cccc4ccccc34)n2)cc1)c1ccccn1	0.5	49	-1.5	50*	0.5
Cc1ccc(Oc2nn[nH]n2)cc1	1.1	70*	0.54	-5	0.3
Cc1ccc(N2CCN(C(=S)c3ccc(N(C)C)cc3)CC2)cc1	0.2	77*	-1.9	83*	0.2
O=S(=O)(c1ccc(Cl)s1)N1CCN(C/C=C/c2ccccc2)CC1	0.2	80*	-1.2	78*	0.2
O=C(NCCCN1CCCC1)c1cccc(N2CCCC2=O)c1	nt	nt	1.3	nt	nt
Cc1cnc(NC(=O)CSc2nnc(-c3cccs3)n2C)s1	0.8	12	0.49	24	0.9
CCOC(=O)c1c(C)[nH]c(C(=O)C(C)OC(=O)c2cccc(OCc3c(C)noc3C)c2)c1C (stereo not drawn)	0.2	90*	-4.7*	79*	0.1
Cc1cc(C(=O)NCC(=O)OC(C(=O)Nc2cc(C(F)(F)F)ccc2Cl)c2ccccc2)ccc1[N+](=O)[O-] (stereo not drawn)	0.6	49	-9*	45	0.5
C=Cc1c(C)c2cc3[nH]c(cc4nc(cc5nc(cc1[nH]2)C(C)=C5CCC(=O)O)C(CCC(=O)O)=C4C)c(C)c3C=C	nt	nt	0.58	nt	nt
O=C(c1ccc(Oc2ccccc2)cc1)c1nc2c(n1O)CCCC2	0.8	67*	-1.7	16	0.3
SMILES	CYP2C19 act	CYP2C9 inhib	Cav3 T inh	CYP2C19 inhib	CYP2C9 activ
Cc1ccc(-c2cc(C(=O)Nc3cnn(C(C)C)c3)no2)cc1	1	21	-0.27	-4	0.8
O=C(COc1ccc([N+](=O)[O-])cc1)NN=C1CCCC1	0.8	10	-0.86	18	0.9
COc1cc(/C=N/NC(=O)CCc2c(C)n[nH]c2C)cc(OC)c1OC	0.4	33	0.47	55*	0.7
CCn1c(CNc2ccc(F)cc2)nnc1SCC(=O)N1CCCc2ccccc21	0.4	-29	-2.8	63*	1.3
CC(C)=CCCC1(C)C=Cc2c(c(C)cc3c2[nH]c2cc(O)ccc23)O1 (stereo not drawn)	nt	nt	-0.2	nt	nt
COC(=O)c1c(-c2cccc(OC)c2)csc1N	0.7	-11	0.00015	27	1.1
CC1CCCCC1NC(=O)c1cn(C)c2ccc(S(=O)(=O)N3CCCC3)cc2c1=O (stereo not drawn)	1	39	0.59	-2	0.6
Cc1cc(=O)n(CC(C)O)c(O)c1C#N (stereo not drawn)	nt	nt	-0.038	nt	nt
COc1cccc(OC)c1-c1nn2c(-c3cc(-c4ccccc4)n[nH]3)nnc2s1	0.4	57*	0.91	56*	0.4
Cc1ccc(CSC2=NCCN2C(=O)C2CC2)cc1	0.1	19	-0.4	92*	0.8
C=CCOC(=O)C1=C[C@@H](c2coc3ccccc3c2=O)C[C@@H](OCCCCO)O1	nt	nt	0.75	nt	nt
Cc1cc(=O)oc2ccc(OCC(=O)N3CCC(C)CC3)cc12	0.5	15	nt	55*	0.9
CC(C)c1ccc(NC(=O)COc2nnc(-c3cccs3)c(-c3cccs3)n2)cc1	0.2	86*	-5.1*	80*	0.1
OCCNCc1cc(Br)ccc1OCc1ccc(Cl)cc1	0.5	-3	nt	53*	1
Cc1ccc(-n2sc3ccccc3c2=O)cc1S(=O)(=O)N1CCCCC1	0.7	89*	-1.1	30	0.1
COc1ccc(CNC(=O)C2CCCN(S(=O)(=O)c3cc(C)ccc3OC)C2)cc1 (stereo not drawn)	0.5	44	-3.3*	46	0.6
COCC(C)NC(=O)c1cc(-c2ccc(O)cc2)on1 (stereo not drawn)	0.9	-138	0.092	11	2.4*
Cc1cccc(NC(c2ccc(O)cc2)c2ccc3ccc(C)nc3c2O)n1 (stereo not drawn)	0.6	-99	-0.099	42	2*
N=C1C(c2nc3ccccc3c(=O)[nH]2)=C(O)CN1CCO	1	-2	-0.18	5	1
COc1ccc(/C=C(/C#N)C(=O)Nc2ccc(C)cc2C)cc1C(=O)O	1.1	-18	0.78	-14	1.2
CCCn1c(=O)[nH]c(=O)c2[nH]cnc21	nt	nt	0.22	nt	nt
O/N=C/c1ccccc1OCc1ccccc1Cl	0.7	21	-1.4	34	0.8
CC(C)N(CCc1ccncc1)C(=O)Nc1ccc(F)cc1	0	87*	-0.29	97*	0.1
COc1ccc(OC)c(C(C)NC(=O)c2ccco2)c1 (stereo not drawn)	0.2	66*	0.085	82*	0.3
Cc1ccc(C)c(S(=O)(=O)Nc2ccc3scnc3c2)c1	0	66*	-4.6*	100*	0.3
N#Cc1c(NC(=O)CSc2ncn[nH]2)sc2c1CCCCC2	0.8	71*	-3.6	15	0.3
O=[N+]([O-])c1ccc(N2CCOCC2)cc1NCc1ccccc1	0.6	33	-0.023	41	0.7
Cc1ccc(S(=O)(=O)NNC(=O)CCC(=O)Nc2ccccc2)cc1	1	4	0.02	-3	1
CC(=O)n1cc(C(C[N+](=O)[O-])SCCN)c2ccccc21 (stereo not drawn)	0.7	44	-3.8*	29	0.6
